From PubChem BioAssay
MEKK3 PB1 HTS – MEKK3-MEK5 PB1 interaction, increase or decrease; Q99759; bead-based flow cytometry, Alexa488-MEK5 binding to MEKK3; actives lie on both sides; 0 = blocked by unlabeled MEK5, 100 = vehicle; binding response (% of control), % at 10 µM; actives 1.4% (n = 290,000); AID 1529;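 active = binding response more than 3 SD above or below the average of its plate-row segment, actives on both sides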;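 also: Alexa488 bead fluorescence after subtracting the streptavidin-only scavenger bead signal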
Target sequence (Q99759 whole entry, looked up): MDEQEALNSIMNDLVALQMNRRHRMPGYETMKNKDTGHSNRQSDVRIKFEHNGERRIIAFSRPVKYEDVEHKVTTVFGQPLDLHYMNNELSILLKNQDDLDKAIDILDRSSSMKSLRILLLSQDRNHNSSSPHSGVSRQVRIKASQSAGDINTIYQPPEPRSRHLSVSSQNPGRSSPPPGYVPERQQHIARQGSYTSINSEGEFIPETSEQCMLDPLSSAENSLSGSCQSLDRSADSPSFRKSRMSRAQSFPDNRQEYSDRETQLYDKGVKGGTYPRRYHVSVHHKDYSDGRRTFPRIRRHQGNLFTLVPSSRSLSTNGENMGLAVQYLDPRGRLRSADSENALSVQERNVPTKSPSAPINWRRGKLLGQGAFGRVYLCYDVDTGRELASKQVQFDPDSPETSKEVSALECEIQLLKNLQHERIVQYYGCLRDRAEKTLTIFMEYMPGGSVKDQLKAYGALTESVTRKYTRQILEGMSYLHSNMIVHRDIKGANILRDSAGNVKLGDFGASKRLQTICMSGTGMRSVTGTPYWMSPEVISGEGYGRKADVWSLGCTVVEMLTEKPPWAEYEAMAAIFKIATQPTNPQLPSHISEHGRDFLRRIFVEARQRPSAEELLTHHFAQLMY
MEKK2wt PB1 HTS – raises or lowers MEK5 binding to wildtype human MEKK2 PB1 domain. Q9Y2U5. bead flow cytometry, Alexa488-MEK5 binding to MEKK2 WT; actives lie on both sides. binding response (% of control), % at 10 µM. actives 1.1% (n = 290,000). AID 1531; in the data active = binding response below about 67% or above about 130%
DNA FID counter – displaces DNA intercalator in HCV helicase counter-screen | DNA fluorescent intercalator displacement, fluorescence | inhibition, % at 7.9 µM | actives 0.17% (n = 290,000) | AID 1845; in the data active = inhibition above about 37%;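 also: higher means more ethidium bromide displaced from hairpin DNA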
dFosB act – activators of mouse delta FosB homodimer; P13346; purified delta FosB, TAMRA-CDK5 oligo fluorescence polarization; percent of positive-control signal above neutral wells; activation, % at 25 µM; actives 0.99% (n = 340,000); AID 493131;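 active = mean activation above about 17%, with every replicate also reaching it, limit read from the data, passing the limit was not always enough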
MEKK2mut PB1 HTS – signal of MEK5 binding to mutant human MEKK2 PB1 domain; actives 0.35% (n = 290,000); AID 1530; bead flow cytometry, Alexa488-MEK5 binding to MEKK2 mutant; percent response, % at 10 µM; in the data active = percent response above about 24%, passing the limit was not always enough
MEKK2wt confirm – raises or lowers MEK5 binding to wildtype human MEKK2, retest; binding response (% of control), % at 10 µM; shares compounds with MEKK3 PB1 HTS; actives 2.4% (n = 5,900); bead flow cytometry, Alexa488-MEK5 binding to MEKK2 WT; actives lie on both sides; in the data active = binding response below about 16% or above about 210%; inactive = in between
MEKK2mut-MEK5 – signal of MEK5 binding to mutant human MEKK2, retest | AID 1893 | shares compounds with MEKK3 PB1 HTS | bead flow cytometry, Alexa488-MEK5 binding to MEKK2 mutant | actives 2% (n = 5,900) | percent response, % at 10 µM; in the data active = percent response mostly above about 71%, no sharp cut-off; inactive = mostly below about 38%;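 also: higher means compound restores mutant binding toward wildtype level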
MEKK3-MEK5 inh – confirmation of inhibitors of MEK5 binding to human MEKK3 | shares compounds with MEKK3 PB1 HTS | bead flow cytometry, Alexa488-MEK5 binding to MEKK3; stronger effect = lower value | binding response (% of control), % at 10 µM | actives 1.8% (n = 5,900);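 active = binding response below 72% of control, or above a set upper limit, though filed actives all read lower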
Numbers stand for hits; [ ] = remark or other dose. The list is not random: actives were taken first. Their share in the collection is about 2.9%.

`Cc1ncc(CN2CCC(CO)(CCc3ccccc3)CC2)s1` gave MEKK3 PB1 HTS inactive, MEKK2wt PB1 HTS inactive, DNA FID counter inactive, dFosB act inactive and MEKK2mut PB1 HTS inactive.
For C#CCOCCOCCOCCNc1nc(N2CCN(C(=O)[C@H](CCC(=O)O)n3cc(C(N)Cc4ccc(O)cc4)nn3)CC2)nc(N2CCN(C(=O)[C@H](Cc3cc4ccccc4[nH]3)n3cc(C(N)CC(C)C)nn3)CC2)n1 (stereo partly specified) the results were MEKK3 PB1 HTS inactive, MEKK2wt PB1 HTS 145, DNA FID counter inactive, MEKK2mut PB1 HTS inactive, MEKK2wt confirm inactive, MEKK2mut-MEK5 inactive and MEKK3-MEK5 inh inactive.
Screening O=c1o[nH]c(-c2ccccc2)c1C1=NCCCCC1 returned MEKK3 PB1 HTS 73.0[inhibitor], MEKK2wt PB1 HTS inactive, DNA FID counter inactive, dFosB act inactive, MEKK2mut PB1 HTS inactive, MEKK2wt confirm inactive, MEKK2mut-MEK5 inactive and MEKK3-MEK5 inh inactive.
Screening Cc1c(C)n(C)c2ccc(C(=O)NCCc3ccco3)cc12 returned MEKK3 PB1 HTS inactive, MEKK2wt PB1 HTS inactive, DNA FID counter inactive, dFosB act inactive and MEKK2mut PB1 HTS inactive.
COc1ccc(CN2CCC(=O)N(CCO)CC2)cc1OC was read as MEKK3 PB1 HTS inactive, MEKK2wt PB1 HTS inactive, DNA FID counter inactive, dFosB act inactive and MEKK2mut PB1 HTS inactive.
COC(=O)Cn1c(=NC(=O)c2nc3ccccc3s2)sc2cc(S(N)(=O)=O)ccc21 was read as MEKK3 PB1 HTS inactive, MEKK2wt PB1 HTS inactive, DNA FID counter inactive, dFosB act inconclusive and MEKK2mut PB1 HTS inactive.
`C/C=C/C(=O)N(CC)c1ccccc1C` gave MEKK3 PB1 HTS inactive, MEKK2wt PB1 HTS inactive, DNA FID counter inactive, dFosB act inactive and MEKK2mut PB1 HTS inactive.
COc1ccccc1CCN1CCCC(CN(C)C(=O)c2ccoc2)C1 (stereo unspecified) was read as MEKK3 PB1 HTS inactive, MEKK2wt PB1 HTS inactive, DNA FID counter inactive, dFosB act inactive and MEKK2mut PB1 HTS inactive.
`CC(=O)N1CCN(CCN2C(C)=CC(=C(C#N)C#N)C=C2C)CC1` gave MEKK3 PB1 HTS inactive, MEKK2wt PB1 HTS inactive, DNA FID counter inactive, dFosB act inactive and MEKK2mut PB1 HTS inactive.
`O=C(Nc1ccc(N2CCCCC2)cc1)c1ccccn1` gave MEKK3 PB1 HTS inactive, MEKK2wt PB1 HTS inactive, DNA FID counter inactive, dFosB act inactive and MEKK2mut PB1 HTS inactive.
Screening CCOc1ccc2[nH]c3c(c2c1)CNCC3 returned MEKK3 PB1 HTS inactive, MEKK2wt PB1 HTS 158.0, DNA FID counter inactive, dFosB act inactive, MEKK2mut PB1 HTS inactive, MEKK2wt confirm inactive, MEKK2mut-MEK5 inactive and MEKK3-MEK5 inh inactive.
Screening COc1ccccc1Nc1nc(-c2sc(N)nc2C)cs1 returned MEKK3 PB1 HTS inactive, MEKK2wt PB1 HTS inactive, DNA FID counter inactive, dFosB act inactive and MEKK2mut PB1 HTS inactive.
Screening O=C(CCC1CCCCC1)NCCN1C2=NC[C@@H](Cc3ccccc3)N2C[C@H]1Cc1ccc(O)cc1 returned MEKK3 PB1 HTS inactive, MEKK2wt PB1 HTS 149.0, DNA FID counter inactive, dFosB act inactive, MEKK2mut PB1 HTS inactive, MEKK2wt confirm inactive, MEKK2mut-MEK5 inactive and MEKK3-MEK5 inh inactive.
`Brc1ccc2[nH]c3c(N4CCc5ccccc5C4)ncnc3c2c1` gave MEKK3 PB1 HTS inactive, MEKK2wt PB1 HTS 150.0, DNA FID counter inactive, MEKK2mut PB1 HTS inactive, MEKK2wt confirm inactive, MEKK2mut-MEK5 inactive and MEKK3-MEK5 inh inactive.
CCOC(=O)c1ccc(NC(=O)Cn2nnc(-c3ccccc3)n2)cc1 was read as MEKK3 PB1 HTS inactive, MEKK2wt PB1 HTS 134, DNA FID counter inactive, dFosB act inactive, MEKK2mut PB1 HTS inactive, MEKK2wt confirm inactive, MEKK2mut-MEK5 inactive and MEKK3-MEK5 inh inactive.
C/C(=N\NC1=NCCN1)c1ccc(N)c([N+](=O)[O-])c1 was read as MEKK3 PB1 HTS 46[inhibitor], MEKK2wt PB1 HTS inactive, DNA FID counter inactive, dFosB act inactive, MEKK2mut PB1 HTS inactive, MEKK2wt confirm inactive, MEKK2mut-MEK5 inactive and MEKK3-MEK5 inh inactive.
Screening CCCC(CCC)c1nnc(NC(=O)c2ccco2)s1 returned MEKK3 PB1 HTS inactive, MEKK2wt PB1 HTS inactive, DNA FID counter inactive, dFosB act inactive and MEKK2mut PB1 HTS inactive.
For CCN(CC)CCN(Cc1cc2cc3c(cc2[nH]c1=O)OCCO3)C(=S)NCCCN(C)C the results were MEKK3 PB1 HTS inactive, MEKK2wt PB1 HTS 138.0, DNA FID counter inactive, dFosB act inactive, MEKK2mut PB1 HTS inactive, MEKK2wt confirm inactive, MEKK2mut-MEK5 inactive and MEKK3-MEK5 inh inactive.
For CN1CCN(c2cc(-c3ccccc3)nc3cc(-c4ccc(F)cc4)nn23)CC1 the results were MEKK3 PB1 HTS inactive, MEKK2wt PB1 HTS 152, DNA FID counter inactive, dFosB act inactive, MEKK2mut PB1 HTS 34, MEKK2wt confirm inactive, MEKK2mut-MEK5 inactive and MEKK3-MEK5 inh inactive.
Cc1cc(C(=O)OC(C(=O)Nc2ccc(C)c(Cl)c2)c2ccccc2)c(C)o1 (stereo unspecified) was read as MEKK3 PB1 HTS inactive, MEKK2wt PB1 HTS 147, DNA FID counter inactive, dFosB act inactive, MEKK2mut PB1 HTS inactive, MEKK2wt confirm inactive, MEKK2mut-MEK5 inactive and MEKK3-MEK5 inh inactive.
Screening O=C(O)C(=O)Nc1ccc(NC(=O)C(c2ccccc2)c2ccccc2)cc1 returned MEKK3 PB1 HTS 2.0[inhibitor], MEKK2wt PB1 HTS 3.0[inhibitor], DNA FID counter inactive, dFosB act inactive, MEKK2mut PB1 HTS inactive, MEKK2wt confirm inactive, MEKK2mut-MEK5 inactive and MEKK3-MEK5 inh inactive.
Screening COc1ccc(-n2ccnc2SCC(=O)NO)cc1 returned MEKK3 PB1 HTS inactive, MEKK2wt PB1 HTS inactive, DNA FID counter inactive, dFosB act inactive and MEKK2mut PB1 HTS inactive.
CCOc1ccc(C2N(c3cc(C)on3)C(=O)C3CCCN32)cc1OC (stereo unspecified) was read as MEKK3 PB1 HTS -1.0[inhibitor], MEKK2wt PB1 HTS -2.0[inhibitor], DNA FID counter inactive, dFosB act inactive, MEKK2mut PB1 HTS inactive, MEKK2wt confirm inactive, MEKK2mut-MEK5 inactive and MEKK3-MEK5 inh inactive.
For Nc1cc(S(=O)(=O)Nc2cc(Cl)ccc2Cl)ccc1N1CCCC1 the results were MEKK3 PB1 HTS 36[inhibitor], MEKK2wt PB1 HTS 40[inhibitor], DNA FID counter inactive, dFosB act inactive, MEKK2mut PB1 HTS inactive, MEKK2wt confirm inactive, MEKK2mut-MEK5 inactive and MEKK3-MEK5 inh inactive.
